# Earlier results in PubChem BioAssay AID977611.
# Screen size: about 3,900 compounds; about 3,900 (100%) were called active. Cut-off not given; nearly all actives show Kd up to about 4200 µM. The set was probably picked from earlier hits. The list shows a part of the results. Where a SMILES comes first, the peptide text is derived from it. Non-standard residues stand in square brackets, D forms with d. Square brackets hold non-standard residues; d marks the D form. Residues, ends and D or L forms follow the SMILES beside them. Peptide text beside a SMILES is read from it. [ ]: non-standard residue; d: D form. * marks the point of attachment. Thr(P(OH)3+) = C[C@@H](O[P+](O)(O)O)[C@H](N)C(=O)O; Lys(Me3) = C[N+](C)(C)CCCC[C@H](N)C(=O)O; Orn(CH(NH2)2) = NC(N)NCCC[C@H](N)C(=O)O; Benzoyl(4-Br) = O=C(c1ccc(Br)cc1)*; Lys(Me2) = CN(C)CCCC[C@H](N)C(=O)O; Benzoyl(4-F) = O=C(c1ccc(F)cc1)*
# Test: PubChem AID 977611
# Conditions: PDB protein-ligand complexes, literature Kd
compound,measurement,setting,value
NS(=O)(=O)c1ccc(CNc2ncnc(NCc3ccccc3)c2[N+](=O)[O-])cc1,Kd,"protein: human carbonic anhydrase II, PDB entry 3mhm",0.1 µM (active)
CC(C)[C@H](NC(=O)[C@H](CCCCN(C)C)NC(=O)[C@H](CO)NC(=O)[C@H](CCCN=C(N)N)NC(=O)[C@H](C)NC(=O)[C@@H](NC(=O)[C@@H](N)CCCN=C(N)N)[C@@H](C)O)C(=O)O (H-RTARS[Lys(Me2)]V-OH),Kd,"protein: Chromodomain-helicase-DNA-binding protein 1 CHD1, PDB entry 4o42",22 µM (active)
CC(C)[C@H](NC(=O)[C@H](CCCC[N+](C)(C)C)NC(=O)[C@H](CO)NC(=O)[C@H](CCCN=C(N)N)NC(=O)[C@H](C)NC(=O)[C@H](C)NC(=O)[C@@H](N)CCCN=C(N)N)C(=O)O (tested in a mixture with another compound) (H-RAARS[Lys(Me3)]V-OH),Kd,"protein: Chromodomain-helicase-DNA-binding protein 1 CHD1, PDB entry 4nw2",29 µM (active)
CC[C@H](C)[C@H](NC(=O)[C@@H](N)CC(N)=O)C(=O)N[C@H](C(=O)N[C@@H](CCC(N)=O)C(=O)N1CCC[C@H]1C(=O)N[C@H](C(=O)N[C@@H](CCC(N)=O)C(=O)N[C@@H](CCC(N)=O)C(=O)N[C@@H](CO)C(=O)N[C@H](C(=O)O)[C@@H](C)O)[C@@H](C)O)[C@@H](C)O[P+](O)(O)O (H-NI[Thr(P(OH)3+)]QPTQQST-OH),Kd,"protein: Rad53 FHA1 domain, PDB entry 2jqi",10 µM (active)
CC[C@H](C)[C@H](NC(=O)[C@@H](N)CC(N)=O)C(=O)N[C@H](C(=O)N[C@@H](CCC(N)=O)C(=O)N1CCC[C@H]1C(=O)N[C@H](C(=O)N[C@@H](CCC(N)=O)C(=O)N[C@@H](CCC(N)=O)C(=O)N[C@@H](CO)C(=O)N[C@H](C(=O)O)[C@@H](C)O)[C@@H](C)O[P+](O)(O)O)[C@@H](C)O[P+](O)(O)O (H-NI[Thr(P(OH)3+)]QP[Thr(P(OH)3+)]QQST-OH),Kd,"protein: the yeast Dun1 FHA domain, PDB entry 2jql",0.3 µM (active)
Cn1c[n+]([C@@H]2O[C@H](CO[P+](O)(O)O[P+](O)(O)O)[C@@H](O)[C@H]2O)c2c1C(=O)NC(N)N2 (some centres undefined),Kd,"protein: rRNA N-glycosidase, PDB entry 4emf",0.0839 µM (active)
Cn1c[n+]([C@@H]2O[C@H](CO[P+](O)(O)O[P+](O)(O)O[P+](O)(O)O)[C@@H](O)[C@H]2O)c2c1C(=O)NC(N)N2 (some centres undefined),Kd,"protein: rRNA N-glycosidase, PDB entry 4emr",0.0321 µM (active)
C[C@H]1COCCN1C[C@H]1CN(S(=O)(=O)c2cccs2)CCN1c1ccc([C@@](C)(O)C(F)(F)F)cc1,Kd,"protein: Glucokinase regulatory protein, PDB entry 4ly9",0.007 µM (active)
COC(=O)c1cc(Nc2ncnc3[nH]ccc23)ccc1Br,Kd,"protein: TAU-TUBULIN KINASE 1, PDB entry 4btm",4.1 µM (active)
CC[C@H](C)[C@H](NC(=O)[C@H](CC(N)=O)NC(=O)[C@H](CCSC)NC(=O)[C@@H](N)CCCNC(N)N)C(=O)N[C@@H](CCC(N)=O)C(=O)N[C@@H](CCSC)C(=O)N[C@@H](CC(C)C)C(=O)N[C@@H](CC(C)C)C(=O)N[C@@H](CCC(=O)O)C(=O)N[C@@H](C)C(=O)N[C@@H](C)C(=O)N[C@@H](CC(=O)O)C(=O)N[C@@H](Cc1ccc(O)cc1)C(=O)N[C@@H](CC(C)C)C(=O)N[C@@H](CCC(=O)O)C(=O)N[C@@H](CCCNC(N)N)C(=O)O (H-[Orn(CH(NH2)2)]MNIQMLLEAADYLE[Orn(CH(NH2)2)]-OH),Kd,"protein: mammalian Sin3A PAH2 domain, PDB entry 1g1e",0.029 µM (active)
same,Kd,"protein: mammalian mSin3A (mSin3A) PAH2 domain, PDB entry 1s5q",5.2 µM (active)
CC[C@H](C)[C@H](NC(=O)[C@@H](N)CCCNC(N)N)C(=O)N[C@@H](CCC(N)=O)C(=O)N[C@@H](CCCNC(N)N)C(=O)N[C@@H](CC(N)=O)C(=O)N[C@@H](CCCCN)C(=O)N[C@@H](C)C(=O)N[C@@H](C)C(=O)N[C@@H](C)C(=O)N[C@@H](CC(C)C)C(=O)N[C@@H](CC(C)C)C(=O)N[C@@H](CCCNC(N)N)C(=O)N[C@@H](CC(C)C)C(=O)N[C@@H](C)C(=O)N[C@@H](C)C(=O)N[C@@H](CCCNC(N)N)C(=O)O (H-[Orn(CH(NH2)2)]IQ[Orn(CH(NH2)2)]NKAAALL[Orn(CH(NH2)2)]LAA[Orn(CH(NH2)2)]-OH),Kd,"protein: RPA32(C-terminal domain of Replication protein A,172-270), PDB entry 1dpu",1 µM (active)
CC[C@H](C)[C@H](NC(=O)[C@H](C)NC(=O)[C@H](CCC(=O)O)NC(=O)[C@H](CCCNC(N)N)NC(=O)[C@H](CC(C)C)NC(=O)[C@H](Cc1ccc(O)cc1)NC(=O)[C@H](CCCNC(N)N)NC(=O)[C@H](CC(=O)O)NC(=O)[C@H](CC(=O)O)NC(=O)[C@@H](N)CC(=O)O)C(=O)N[C@@H](CCC(N)=O)C(=O)N[C@@H](CCC(=O)O)C(=O)N[C@@H](Cc1ccc(O)cc1)C(=O)N[C@@H](CC(=O)O)C(=O)N[C@@H](CC(N)=O)C(=O)N[C@H](C(=O)N[C@@H](C)C(=O)N[C@@H](CCCCN)C(=O)O)[C@@H](C)CC (H-DDD[Orn(CH(NH2)2)]YL[Orn(CH(NH2)2)]EAIQEYDNIAK-OH),Kd,"protein: N terminal domain of Harmonin, PDB entry 2kbr",25.4 µM (active)
CC[C@H](C)[C@H](NC(=O)[C@H](CC(C)C)NC(=O)[C@H](CCCNC(N)N)NC(=O)[C@@H](N)CC(N)=O)C(=O)N[C@@H](CC(C)C)C(=O)O (H-N[Orn(CH(NH2)2)]LIL-OH),Kd,"protein: Chaperone protein DnaK, PDB entry 4ezy",2.26 µM (active)
H-EDMYRAADEIAKE-OH,Kd,"protein: E3 ubiquitin-protein ligase RNF31 HOIP 5-180, PDB entry 4oyk",0.18 µM (active)
CO/N=C(\C(=O)N[C@@H]1C(=O)N2C(C(=O)O)=C(COC(N)=O)CS[C@H]12)c1ccco1,Kd,"protein: PA4794, PDB entry 4kov",177 µM (active)
CO/N=C(\C(=O)N[C@@H]1C(=O)N2C(C(=O)O)=C(COC(C)=O)CS[C@H]12)c1csc(N)n1,Kd,"protein: PA4794, PDB entry 4kot",3.5 µM (active)
Cc1oc2ccc(NS(=O)(=O)c3ccc(Cl)cc3)cc2c1C(=O)O,Kd,"protein: Non-structural protein 5, PDB entry 3vws",225 µM (active)
CC[C@H](C)[C@H](NC(=O)[C@H](CCCCNC(=O)c1ccc(F)cc1)NC(=O)[C@H](CO)NC(=O)[C@@H](NC(=O)[C@@H]1CCCN1C(=O)[C@@H](N)Cc1c[nH]c2ccccc12)[C@@H](C)O)C(=O)O (H-WPTSK(Benzoyl(4-F))I-OH),Kd,"protein: Golgi-associated PDZ and coiled-coil motif-containing protein CAL PDZ (CALP) domain, PDB entry 4nms",11.4 µM (active)
H-WPK(Ac)SII-OH,Kd,"protein: Golgi-associated PDZ and coiled-coil motif-containing protein CAL PDZ (CALP) domain, PDB entry 4nmp",91.9 µM (active)
CC[C@H](C)[C@H](NC(=O)[C@H](CCCCNC(=O)c1ccc(Br)cc1)NC(=O)[C@H](CO)NC(=O)[C@@H](NC(=O)[C@@H]1CCCN1C(=O)[C@@H](N)Cc1c[nH]c2ccccc12)[C@@H](C)O)C(=O)O (H-WPTSK(Benzoyl(4-Br))I-OH),Kd,"protein: Golgi-associated PDZ and coiled-coil motif-containing protein CAL PDZ (CALP) domain, PDB entry 4nmv",11.1 µM (active)
CN1CCC/C=C\CCCC(=O)Cc2c(Cl)c(O)cc(O)c2C1=O,Kd,"protein: Hsp90 N-terminal domain, PDB entry 4ce3",110 µM (active)
CN1CC/C=C/CCCCCC(=O)Cc2c(Cl)c(O)cc(O)c2C1=O,Kd,"protein: Hsp90 N-terminal domain, PDB entry 4ce2",144 µM (active)
CN1CC/C=C/CCCCCCC(=O)Cc2c(Cl)c(O)cc(O)c2C1=O,Kd,"protein: Hsp90 N-terminal domain, PDB entry 4ce1",41.8 µM (active)
